# This excerpt belongs to a sample that is enriched for hits.
# Pf Dd2 inh: Plasmodium falciparum Dd2 growth inhibition | P. falciparum Dd2 growth, SYBR Green, 72 h | Potency, µM (series often up to 28.9 µM), for inactives: at the highest dose activity, negative = inhibition, usual class: inhibitors | 120,000 compounds, 4.3% hits; active means well fitted inhibition curve with a large enough effect;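 further: plate controls were DMSO vehicle for no effect and reference drug for full effect; nearly all actives have a fitted effect of over 65% in size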
#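 Readout: SYBR Green fluorescence, 485 nm excitation, 535 nm emission, after ~16 h lysis at 37C. Before that, Dd2-infected red cells (2.5% hematocrit) grew 72 h with compound, 29 uM top final concentration.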
# * hit, by the source's call; i = inactive; [ ] = dose if it differs, or a comment. Potency means the concentration at half of the fitted maximal effect.
SMILES,Pf Dd2 inh
CN1CCc2nc3sc(C(=O)c4ccc(F)cc4)c(N)c3cc2C1,-7%
CC(C(=O)NC1CCN(c2cnn(CC3CC3)c(=O)c2)CC1)c1ccccc1 (centres undefined),-20%
COc1ccc(NC(=O)c2ccc3c(c2)OCCN(C2CCC2)C3)cn1,11µM*
OC[C@H]1CCN(c2ccnc3c(C(F)(F)F)cccc23)C[C@H]1O,-22%
Cc1ccc(F)cc1S(=O)(=O)N1CCN(C2CCN(CCC(C)C)C2=O)CC1 (centres undefined),-22%
Cn1nccc1C(=O)N1CCOc2ccc(CN3CCc4ccccc4C3)cc2C1,-7%
COCCN1CCCCCC(O)c2cc(C(=O)NCC(C)C)ccc21 (centres undefined),-11%
COC(=O)[C@H](NC(=O)C1=C[C@@H](NS(=O)(=O)c2cccc(C(F)(F)F)c2)[C@@H](O)[C@H](O)C1)C(C)C,-16%
CC(C)N1CCCC2(CCN(S(=O)(=O)c3cccc(F)c3)C2)C1=O (centres undefined),-5%
Cc1nc(-c2ccccc2Br)cc([C@H]2CN3CC[C@H]2C[C@@H]3CNC(=O)C2CC2)n1,-1%
Cc1nc(-c2ccccc2)cc([C@H]2CN3CC[C@H]2C[C@@H]3CNC(=O)c2ccco2)n1,i
CSc1ccc(CCNc2ncnc3onc(C)c23)cc1,8.9µM*
Cc1ccsc1C(=O)N1CCOc2ccc(CN3CCc4ccccc4C3)cc2C1,7.9µM*
COc1ccc(CC(=O)N2Cc3ccccc3CC23CCCN(C(=O)CCCN)C3)cc1 (centres undefined),14%
C[C@H]1[C@@H]2[C@@H](O)C([C@H](C)C(=O)NCc3ccco3)CC[C@@]2(C)CC[C@@H]1NC(=O)c1ccccn1 (some centres undefined),-16%
Cc1cccc(-n2ncc(C(=O)NCc3ccccn3)c2C2CCN(C(=O)OC(C)(C)C)CC2)c1,10µM*
Cc1cc(C)n2ncc(CN3CCn4nc(C(C)O)cc4C3)c2n1 (centres undefined),2%
c1cc(-c2cc3c(ccn3Cc3ccncc3)c(N3CCOCC3)n2)cc(N2CCOCC2)c1,i
COc1ccc(C(=O)N2CCOCC3(CN(Cc4ccccc4)C3)C2)cc1,-12%[44.1 µM]
Cc1nc(C)c(CC(=O)NC2CC(c3cc(=O)[nH]cn3)C2)s1 (centres undefined),-4%
Cc1ccc(C2NC(=O)N(CC(=O)N3CCN(c4ccccc4)CC3)C3=C2C(=O)OC3)cc1 (centres undefined),i
O=C(CCCn1cncn1)N[C@H]1CCOC[C@H]1C1CCOCC1,1%
COc1ccc(NC(=O)CCCSc2nc(-c3ccco3)cc(C(F)(F)F)n2)c(OC)c1,i
COc1ccc2nc([C@H]3CCN(Cc4cccc(C#N)c4)C3)[nH]c2c1,-2%[44.1 µM]
CC(C)(C)C1CCc2c(sc(NC(=O)c3ccc(Cl)cc3)c2C(=O)NCc2ccco2)C1 (centres undefined),5.6µM*
SMILES,Pf Dd2 inh
COC1C(=O)N(c2cccc(F)c2)C12CCN(C(=O)C1CCCC1)CC2 (centres undefined),i
CCc1noc(CC2CCOC3(CCN(S(=O)(=O)c4cccc(OC)c4)CC3)C2)n1 (centres undefined),-23%
COc1ccc(-c2noc([C@@H]3CCCN3C(=O)c3ccc(N(C)C)cc3)n2)cc1OC,i
CC(C)c1ccc(CN2C[C@@H]3C(=O)N(Cc4ccc5c(c4)OCO5)C(=O)[C@@H]3C2)cc1,-22%
O=C(c1ccccc1OCC1CCCN(Cc2ccc(O)c(F)c2)C1)N1CCCCC1 (centres undefined),-24%
CN(C)CCN(Cc1ccco1)C(=O)Cn1nc2n(c1=O)CCC(N)CC2 (centres undefined),i
COc1ccc(Nc2c(-c3ccco3)nc3cccc(C)n23)cc1,-18%
O=C1OCC2=C1C(c1ccccc1)NC(=O)N2CC(=O)N1CCOCC1 (centres undefined),-1%
O=C(c1ccccc1F)N1CCCC2(CNc3ccccc3[S+](=O)([O-])N2)C1 (centres undefined),-19%
CC(C)OCCCNc1ncnc2sc3c(c12)CCCC3,i
CCOC(=O)c1ccc(Nc2nc3ccccc3n3c(C)nnc23)cc1,-24%
COC1CCN(C(=O)c2ccnc(-c3nnc4ccc(N(C)c5ccccc5)nn34)c2)CC1,i
CC(C)(N)CN1CCOCC1,1%[115 µM]
COCc1nncn1C1CCN(S(=O)(=O)c2ccc(OC)c(Cl)c2)CC1,i
CC(=O)N1c2ccc(S(=O)(=O)NCC3CCC(C(=O)Nc4ccc(C)c(C)c4)CC3)cc2CC1C (centres undefined),-20%
COc1ccc(NC(=O)COc2cccc(-c3nnc4n3CCCC4)c2)cc1OC,7.9µM*
C#C[C@H]1CN2CC[C@H]1C[C@@H]2CNCc1ccc(C(C)C)cc1,i
Cc1ccccc1-c1nc2cnccn2c1NCCC(=O)N1CCCCC1,i
Cc1cccc(C(=O)N2CCC(Cc3n[nH]c(C)n3)CC2)c1,-16%
CSc1ccc(-c2ccc(=O)n3c2[C@@H]2C[C@@H](CN(S(=O)(=O)c4cccs4)C2)C3)cc1,8.9µM*
Cc1oc(C(O)c2ccccc2)nc1C(=O)Nc1ccc(C(=O)Nc2ccccc2)cc1 (centres undefined),i
CCN1CCCCC12Cc1ccccc1CN(C(=O)C1CCN(C)CC1)C2 (centres undefined),-17%
COc1ccc(CNC(=O)CN2CC3CC(C2)[C@H]2CCCC(=O)N2C3)cc1 (some centres undefined),-8%
Cc1cccc(C)c1Nc1c(-c2cccs2)nc2ncccn12,-13%
COCC(=O)NC[C@H]1C[C@@H]2CCN1C[C@@H]2c1cc(-c2ccccc2)nc(C)n1,i
SMILES,Pf Dd2 inh
C=C[C@H]1CN2CC[C@H]1C[C@@H]2CNC(=O)Nc1ccc(C(C)=O)cc1,-31%[44.1 µM]
COCCNC(=O)c1ccc2c(c1)N(C)C(CC(=O)NC(C)C)CO2 (centres undefined),0%
COc1cccc(-c2noc(-c3ccc(NCCCSC)nc3)n2)c1OC,i
COc1ccc(NC(=O)C2=C(C)Nc3ncnn3C2c2ccccn2)cc1 (centres undefined),12%
Cc1ccn2c(Nc3ccc(F)cc3)c(-c3ccc(C)o3)nc2c1,10µM*
O=C(CN1C(=O)C(c2ccccc2)=NC12CCCCCC2)NC1CCCC1,i
Cc1cccnc1CN(C)c1cc(C2CC(O)C2)ncn1 (centres undefined),13%
CN1CCCCCC(O)c2cc(C(=O)N3CCc4ccccc43)ccc21 (centres undefined),i
COCC(=O)NC[C@H]1C[C@@H]2CCN1C[C@@H]2c1cc(-c2ccccc2OC)nc(C)n1,i
COc1ccc(C2C(C#N)=C(N)Oc3n[nH]c(C)c32)cc1 (centres undefined),-13%
CCOc1ccc(C(=O)NC2CCCN(c3cc(-c4ccc(OC)cc4)[nH]n3)C2)cc1 (centres undefined),i
CCc1csc(CNC(=O)c2ccc(N3CCSCC3)nc2)n1,-23%
c1nc(N2CCOCC2)c2c3c(sc2n1)CN(CC1CCCCC1)CC3,2.8µM*
COCc1nc(CCNC(=O)C2CCN(S(=O)(=O)N3CCC(C)CC3)CC2)no1,-8%
CCOc1cc(C2C(C(=O)OC)=C(C)NC3=C2C(=O)c2ccccc23)ccc1OC (centres undefined),10µM*
COCCCNC(=O)c1c(C)oc2c1CN(Cc1ccc(F)cc1)CC2,-23%
CCOc1ccc(NC(=O)C(NS(=O)(=O)c2cccc3nsnc23)c2ccccc2)cc1 (centres undefined),22%
